The source of these data is PubChem BioAssay.

The source made the active and inactive calls. Unless noted, the rule behind the calls is not given here.

The test system of assay [1] is XIP peptide (Xip251-270) binding. Description: XIP fragment 251-270 binding compounds – biochemical, small-molecule microarray, fluorescence 635/667 nm, 0.1 µg/mL protein, primary screen (AID 1182). Particulars: fluorescent protein binding, 635 nm, higher = more signal, called active from +8 up or from −8 down.
Assay [2] relates to XIP peptide (Xip251-270). Description: compounds binding XIP fragment 251-270 – biochemical, small-molecule microarray, fluorescence 635/667 nm, 0.5 µg/mL protein, primary screen (AID 1183). Particulars: fluorescence 635 nm, higher = more signal.
A short description of assay [3]: blood-stage malaria parasite viability loss – strain 3D7, DAPI fluorescence, 100 nL, primary screen (AID 1184).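 Note: parasites grown inside human red blood cells in medium with human serum.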 Particulars: P. falciparum 3D7 growth, 3 d, higher = more signal.
Assay [4] deals with Homeobox protein Hox-A13 (Mus musculus) (UniProt Q62424). In words: disruptors of Hoxa13 oligonucleotide interaction – biochemical, fluorescence polarization, labeled oligonucleotide, primary screen (AID 1185). Particulars: Hoxa13:DNA binding, 15 min, higher = more signal, called active from +8 up or from −8 down. A general note: In fluorescence polarisation assays a small probe gives low polarisation when free and higher when bound to something large.

Assay [5] can be described thus: blockers of DNA damage checkpoint Chk1 activation – imaging, HeLa, hydroxyurea, phospho-Chk1 antibody, percent positive cells, primary screen (AID 1186). Particulars: hydroxyurea-induced phospho-Chk1 immunofluorescence imaging, higher = more signal.
Assay [6] can be described thus: blockers of DNA damage checkpoint Chk1 activation – imaging, HeLa, hydroxyurea, phospho-Chk1 nuclear intensity, primary screen (AID 1187). Particulars: hydroxyurea-induced phospho-Chk1 immunofluorescence imaging, higher = more signal.

Homeobox protein Hox-A13 (Mus musculus), sequence (Q62424 whole entry, looked up): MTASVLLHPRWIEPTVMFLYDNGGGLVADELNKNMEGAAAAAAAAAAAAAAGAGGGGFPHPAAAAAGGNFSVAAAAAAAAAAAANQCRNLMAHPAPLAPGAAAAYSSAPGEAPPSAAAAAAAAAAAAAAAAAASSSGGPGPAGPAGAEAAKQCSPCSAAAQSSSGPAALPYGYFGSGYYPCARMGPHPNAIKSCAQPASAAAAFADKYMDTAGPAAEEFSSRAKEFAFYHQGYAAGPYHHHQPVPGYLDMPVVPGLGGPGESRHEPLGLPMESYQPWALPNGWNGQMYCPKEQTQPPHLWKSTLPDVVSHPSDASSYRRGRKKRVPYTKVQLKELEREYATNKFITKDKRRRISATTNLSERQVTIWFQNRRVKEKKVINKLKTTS

For `C[N+](C)(C)CCCCNC(=O)[C@H]1C[C@H]2C(=O)NCC(=O)N2[C@H]1c1cccc(OCCO)c1`, the composite z-score in assay [1] was 1.88 (inactive); in assay [2], 0.839. Also, the z-score is 0.312 in assay [3], -2.52 (inactive) in assay [4], 0.0452 (inactive) in assay [5] and -0.0729 (inactive) in assay [6].

Take `C=CC[C@@]1(C(=O)NCC(O)CO)N=C(c2ccc(OCCCO)cc2)O[C@@H]1c1ccccc1CN=[N+]=[N-]` (some centres not stated): the composite z-score is 0.336 (inactive) in assay [1] and -0.105 in assay [2]. For the same compound, the z-score is -2.34 in assay [3], -2.67 (inactive) in assay [4], -0.691 (inactive) in assay [5] and -0.873 (inactive) in assay [6].

Regarding `CCCCO[C@H]1C[C@H]2C(Br)=C[C@@]1(CO)C(=O)[C@]21CO1`, the figures for the composite z-score in assay [1] and in assay [2] were -0.631 (inactive) and -0.329, respectively. Moreover, the z-score in assay [3] is 0.0951; in assay [4], -0.0157 (inactive); in assay [5] it was -0.407 (inactive); in assay [6], -0.291 (inactive).

Consider `CN1CCC(CCCO)=CC1C1CC1` (configuration not stated), for which the composite z-score is -0.289 (inactive) in assay [1] and -0.5 in assay [2]. For the same compound, the z-score in assay [3] is -0.548; in assay [4], -1.63 (inactive); in assay [5] it was -0.734 (inactive); in assay [6], -0.684 (inactive).

As for `O=C(NCC(O)CO)[C@]1(Cc2ccccc2)N=C(c2ccc(OCCCO)cc2)O[C@@H]1c1ccccc1` (some centres not stated), the composite z-score in assay [1] was 1.61 (inactive); in assay [2] it was 0.776. Besides, the z-score in assay [3] is -1.62; in assay [4], -4.2 (inactive); in assay [5], -0.707 (inactive); in assay [6], -0.655 (inactive).

On to `CO[C@H]1O[C@H](CO)[C@@H](OC(=O)Nc2ccc3c(c2)OCO3)[C@H](OC(=O)Nc2ccccc2)[C@@H]1OC(=O)Nc1ccccc1`, for which the composite z-score was 1.06 (inactive) in assay [1] and 0.649 in assay [2]. Also, the z-score in assay [3] was -1.76; in assay [4] it was -5.39 (inactive); in assay [5], 0.171 (inactive); in assay [6] it was 0.889 (inactive).

For `CCCCCCc1nc(C2CC2)c(C)c2c1[Si](C(C)C)(C(C)C)OC2`, the composite z-score is -0.0485 (inactive) in assay [1] and -0.462 in assay [2]. Besides, the z-score in assay [3] is -2.41; in assay [4], 2.65 (inactive); in assay [5] it was -0.53 (inactive); in assay [6], -0.23 (inactive).

As for `C=CCNC(=O)[C@H]1[C@@H]2C(=O)O[C@@H](c3ccccc3)[C@@H](c3ccccc3)N2[C@@H](c2ccc(O)cc2)[C@]12C(=O)Nc1ccc(C#CCNC(N)=O)cc12`, the figures for the composite z-score in assay [1] and in assay [2] were 0.342 (inactive) and 0.0866, respectively. In addition, the z-score in assay [3] is -0.491; in assay [4], -2.56 (inactive); in assay [5], 0.191 (inactive); in assay [6], 0.424 (inactive).

For `O=C1OCCC=C[C@H]2OC34C=CCN(Cc5ccccc5)C(=O)[C@H]3N(CCO)C(=O)[C@@H]4C12` (some centres not stated), the composite z-score in assay [1] was -0.525 (inactive); in assay [2] it was -1.24. Also, the z-score in assay [3] is -1.92; in assay [4] it was -2.7 (inactive); in assay [5], -0.618 (inactive); in assay [6], -0.732 (inactive).

As to `Cc1ccc(S(=O)(=O)N2[C@@H](c3ccccc3)C(C(=O)O)=CC[C@H]2c2ccccc2)cc1`, the composite z-score is -0.141 (inactive) in assay [1] and 0.0514 in assay [2]. In addition, the z-score in assay [3] is -1.02; in assay [4] it was -3.76 (inactive); in assay [5] it was -0.354 (inactive); in assay [6], -0.449 (inactive).

`C[C@H]1C2[C@H](Cc3ccccc3)NC(=O)[C@]23C(=O)N[C@H](Cc2ccccc2)C(=O)N[C@@H](Cc2ccccc2)C(=O)NC/C=C\C/C=C/C3[C@@H]2O[C@]12C` (some centres not stated): the composite z-score in assay [1] is -0.157 (inactive); in assay [2], -0.564. Also, the z-score in assay [3] was -0.873; in assay [4], -7.06 (inactive); in assay [5], 0.531 (inactive); in assay [6], 0.375 (inactive).

Take `COCCCNC(=O)[C@@H]1c2ccccc2C(=O)N(CC23CC4CC(CC(C4)C2)C3)[C@H]1c1ccc(CO)cc1`: the values for the composite z-score in assay [1] and in assay [2] were 0.428 (inactive) and -0.518, respectively. The z-score in assay [3] was -1.95; in assay [4], -4.65 (inactive); in assay [5], -0.546 (inactive); in assay [6], -0.786 (inactive).

`C=CCOC(=O)[C@@H]1[C@H]2C(=O)O[C@H](c3ccccc3)[C@H](c3ccccc3)N2[C@H](c2ccc(OCCOC(=O)[C@H]3C[C@H]4C(=O)N5CCC[C@H]5C(=O)N4[C@H]3c3ccc(O)cc3)cc2)[C@@]12C(=O)Nc1ccccc12`: the composite z-score in assay [1] is 1.22 (inactive); in assay [2] it was 0.804. Besides, the z-score is -2.01 in assay [3], 1.59 (inactive) in assay [4], 0.458 (inactive) in assay [5] and 0.895 (inactive) in assay [6].

Turning to `CCc1cccc(NC(=O)O[C@H]2[C@H](OC(=O)Nc3ccccc3)[C@@H](OC(=O)Nc3ccccc3)[C@@H](OC)O[C@@H]2CO)c1`, the figures for the composite z-score in assay [1] and in assay [2] were 0.652 (inactive) and 0.886, respectively. Further, the z-score in assay [3] was -2.16; in assay [4] it was -5.07 (inactive); in assay [5], -0.235 (inactive); in assay [6], -0.0949 (inactive).

In the case of `CCOC(=O)[C@H]1C/C=C/C[C@H](C(=O)OCC)C(=O)O[C@H]2[C@@H](OC)O[C@H](CO)[C@@H](OC(=O)Nc3ccc(Br)cc3)[C@@H]2OC1=O`, the composite z-score in assay [1] was 0.709 (inactive); in assay [2] it was 0.867. Further, the z-score in assay [3] is -1.85; in assay [4], -0.239 (inactive); in assay [5] it was -0.181 (inactive); in assay [6], -0.26 (inactive).

For `C=CCNC(=O)[C@H]1[C@@H]2C(=O)O[C@@H](c3ccccc3)[C@@H](c3ccccc3)N2[C@@H](c2ccccc2OCCO)[C@]12C(=O)N(C(=O)OCCOC)c1ccc(C#CCC(C(=O)OC)C(=O)OC)cc12`, the figures for the composite z-score in assay [1] and in assay [2] were 1.09 (inactive) and 0.818, respectively. The z-score in assay [3] is -2.36; in assay [4], 0.6 (inactive); in assay [5] it was -0.263 (inactive); in assay [6], -0.35 (inactive).

Take `O=C1C2C=CC(C(O)c3ccccc3)N(n3cnnc3)C2C(=O)N1Cc1ccccc1` (configuration not stated): the composite z-score is -0.377 (inactive) in assay [1] and -0.179 in assay [2]. In addition, the z-score in assay [3] was 0.454; in assay [4], -2.02 (inactive); in assay [5], -1.25 (inactive); in assay [6], -1.21 (inactive).

Consider `C=C(CCCC)C(=O)CC[C@@H](OC(=O)c1cccnc1)c1cccc(OCCO)c1`, for which the results for the composite z-score in assay [1] and in assay [2] were 1.48 (inactive) and 0.702, respectively. The z-score in assay [3] was -2.81; in assay [4] it was -3.79 (inactive); in assay [5], -0.279 (inactive); in assay [6], -0.326 (inactive).

With `O=C/C=C/c1ccccc1Cl`, the composite z-score in assay [1] was 0.0944 (inactive); in assay [2] it was -0.264. Moreover, the z-score is 0.316 in assay [3], -0.26 (inactive) in assay [4], 0.152 (inactive) in assay [5] and 0.0674 (inactive) in assay [6].

With `C=C(COC)/C(=C/C[C@H](OC(C)=O)c1ccc(OCCO)cc1)c1cnc2ccccc2c1`, the composite z-score in assay [1] is 0.878 (inactive); in assay [2], 0.0356. Moreover, the z-score in assay [3] is -3.08; in assay [4] it was -3.6 (inactive); in assay [5] it was -0.619 (inactive); in assay [6], -0.632 (inactive).

As to `O=C1c2ccccc2[C@](Cc2ccccc2I)(C(=O)NCC(F)(F)F)[C@H](c2ccc(CO)cc2)N1Cc1ccccc1C(F)(F)F`, the results for the composite z-score in assay [1] and in assay [2] were 0.57 (inactive) and 0.188, respectively. The z-score is 0.121 in assay [3], -2.47 (inactive) in assay [4], -0.103 (inactive) in assay [5] and 0.14 (inactive) in assay [6].

With `O=C1NC(=O)C2C1C=CC(C(O)C=Cc1ccc([N+](=O)[O-])cc1)N2Nc1ccccn1` (configuration not stated), the composite z-score is 0.433 (inactive) in assay [1] and 0.792 in assay [2]. In addition, the z-score in assay [3] is -0.304; in assay [4], -1.88 (inactive); in assay [5], -0.746 (inactive); in assay [6], -0.987 (inactive).
